Reference: PubChem BioAssay (NCI)
Compounds without any hit were thinned out: in the full panel of roughly 83,000, 20% have a hit.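 Growth was measured after 48 h exposure to one concentration of compound in 96-well plates. Values under 10 count as active.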 Activity calls are given as the source filed them.

These compounds were tested on MDA-MB-435 melanoma (assay: NCI-60 one-dose screen, 48 h (100 = growth as untreated, 0 = no growth, -100 = all killed)). Conditions: 10 µM unless noted.

| Structure (SMILES) | growth |
| --- | --- |
| O=C(N/N=C/c1ccc(Cl)cc1Cl)c1ccc2nc(-c3ccc(Cl)cc3)[nH]c2c1 | 38.8% (inactive) |
| O=C(Cn1nnc([N+](=O)[O-])n1)c1ccccc1 | 85.4% (inactive) |
| O=C1NC(=Nc2ccc(O)cc2)S/C1=C\c1cccs1 | -24.7% (active) |
| NC(=O)c1ccc(NC(=O)c2oc3ccccc3c2-c2cnn(-c3ccccc3)c2)cc1 | 37.7% [50 µM] (inactive) |
| CCOC(=O)/C=C/c1c(C)[nH]c(=O)[nH]c1=O | 109% (inactive) |
| Cc1cccc(NC(=O)CSc2nc3ccc([N+](=O)[O-])cc3[nH]2)c1 | 72% (inactive) |
| NS(=O)(=O)c1ccc(N/C=C/C(=O)c2cc3ccccc3oc2=O)cc1 | 100% (inactive) |
| C=CC(C)(O)CC/C=C(\CO)C(=O)OC1C(C)OC(O[C@](C)(C=C)CC/C=C(\CO)C(=O)O[C@H]2C[C@@]3(C(=O)OC4OC(CO)C(O)C(O)C4OC4OC(C)C(OC5OC(CO)C(O)C5O)C(OC5OC(CO)C(O)C(O)C5O)C4O)C(CC2(C)C)C2=CCC4[C@@]5(C)CC[C@H](OC6OC(COC7OC(C)C(O)C(O)C7OC7OCC(O)C(O)C7O)C(O)C(O)C6NC(C)=O)C(C)(C)C5CC[C@@]4(C)[C@]2(C)C[C@H]3O)C(O)C1O (some centres not stated) | -80.5% (active) |
| Nc1nc(C(=O)N/N=C/c2ccc(N3CCOCC3)cc2)nn1-c1ccc(S(N)(=O)=O)cc1 | 104% (inactive) |

These compounds were tested on SW-620 colon in the same assay as above. Conditions: 10 µM unless noted.

| Structure (SMILES) | growth |
| --- | --- |
| O=S(=O)(c1ccccc1)N1CCCN(c2nc(-c3ccccc3)nc3nc(-c4ccccc4)oc23)CC1 | 109% (inactive) |
| Cc1cc2oc(=O)cc(CP(=O)(O)O)c2cc1O | 91.3% (inactive) |
| COC(=O)c1ccc2c(c1)c1c(C)c3ccncc3c(C)c1n2C | 21% (inactive) |
| CCOC(=O)N1CCN(S(=O)(=O)c2oc(-c3ccc(Cl)cc3)nc2C#N)CC1 | -49% (active) |
| CC(CN)[C@@H]1CC[C@]2(CO)CC[C@]3(C)[C@H](CC[C@@H]4[C@@]5(C)CCC(N)C(C)(C)[C@@H]5CC[C@]43C)[C@@H]12 (some centres not stated) | -75.7% (active) |
| C=CC1(C)C(O[Si](C)(C)C(C)(C)C)CC2C3OC(=O)NC31c1cccc3c1[C@H](C(=O)N3C)C2(C)C (some centres not stated) | 64.6% (inactive) |
| O=C1/C(=C/c2ccc(C(F)(F)F)cc2)COc2ccc(O)c(O)c21 | -46% (active) |
| Cc1ccccc1CNc1c2ccccc2nc2ccccc12 | 13.8% (inactive) |
| CCCCC(=O)Nc1ncc(Cc2ccccc2Cl)s1 | 24.5% (inactive) |
| C=CCn1c(SCC(=O)Nc2ccc(C(=O)/C=C/c3cc(OC)c(OC)c(OC)c3)cc2)nnc1-c1cc(-c2ccc(OC)cc2)nc2ccccc12 | 90.8% (inactive) |
| N#Cc1c(NC(=O)c2cccs2)[n+]([O-])c2ccc(Cl)cc2[n+]1[O-] | 85.3% (inactive) |
| CCOC(=O)c1c2c(n3c1NCC3)-c1ccccc1C2=O | 91.8% (inactive) |
| COc1ccc(NC(=O)c2cccc(C3CCc4c(cc(OC)c(OC)c4OC)O3)c2)cc1 (configuration not stated) | 29% (inactive) |
| C[C@@H](CO)[C@@H]1CC[C@]2(C(=O)N3CCN(C)CC3)CC[C@]3(C)[C@H](CC[C@@H]4[C@@]5(C)CC[C@H](O)C(C)(C)[C@@H]5CC[C@]43C)[C@@H]12 | 51.5% (inactive) |
| COc1ccc(NC(=O)c2ccc(C(=O)Nc3ccc(OC)cc3OC)cc2)c(OC)c1 | 97.9% (inactive) |
| CCN(CC)CCCC(C)Nc1ccc2cc(OC)ccc2n1 (configuration not stated) | 94.4% (inactive) |
| CCN(C(=O)N1CCN(c2cc3c(cc2F)c(=O)c(C(=O)O)cn3C2CC2)CC1)c1nc(-c2ccc(C)cc2)cs1 | 18.5% (inactive) |
| CCOC(=O)n1cc(-c2nonc2-c2cn(C)c3ccccc23)c2ccccc21 | 18.8% (inactive) |
| O=C1c2cccnc2C(=O)c2c1c(C(=O)OCCCN1CCCCC1)c1ccccn21 | -60.1% (active) |
| Cc1ccc(Nc2nc(-c3ccc(F)cc3)c(C#N)c(=O)n2C)cc1 | 68.9% (inactive) |
| COc1cc(/C=C2\C(=O)N(c3c(Cl)cccc3Cl)c3ccccc32)cc(OC)c1OCCCCCCn1c2ccccc2c(=O)c2ccccc21 | 106% (inactive) |
| CSCCC(NC(=O)c1ccccc1)C(=O)N/N=C1\S/C(=C/c2ccc(Cl)cc2)C(=O)N1C (configuration not stated) | 93.5% (inactive) |
| CC1(C)CCC(S(=O)(=O)c2ccc3c(c2)/C(=N\O)c2cc(S(=O)(=O)N4CCN(c5ccc(F)cc5O)CC4)ccc2-3)CC1 | -81.5% (active) |
